Each structure is given as a SMILES string. A number with no mark means an inactive call. Inconclusive results are not listed. Active and inactive are the calls of the source. Unless noted, the call rests on the fitted dose curve; in most records, active means well fitted curve in the direction sought with a large enough effect; inconclusive means small, poorly fitted or top-dose-only effect, or another doubt; inactive means no such curve, though single readings can be large; an effect the other way counts as inactive or inconclusive.

Experiment [1] deals with Cytochrome P450 3A4 (Homo sapiens) (UniProt P08684). In words: qHTS for inhibitors of CYP3A4 against the NCATS DSHEA and TCM libraries (AID 1919971). Further: potency means the concentration at half of the fitted maximal effect. The conditions noted are these: recombinant CYP3A4 enzyme activity, luminescence qHTS. Summed up: (§1)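 Concentration-response screening with isoform-matched pro-luciferin substrates. The CYP reaction was initiated by NADPH regenerating solution and ran 30-45 min in darkness at room temperature.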
Sequence of Cytochrome P450 3A4 (Homo sapiens) (P08684 whole entry, looked up, canonical isoform): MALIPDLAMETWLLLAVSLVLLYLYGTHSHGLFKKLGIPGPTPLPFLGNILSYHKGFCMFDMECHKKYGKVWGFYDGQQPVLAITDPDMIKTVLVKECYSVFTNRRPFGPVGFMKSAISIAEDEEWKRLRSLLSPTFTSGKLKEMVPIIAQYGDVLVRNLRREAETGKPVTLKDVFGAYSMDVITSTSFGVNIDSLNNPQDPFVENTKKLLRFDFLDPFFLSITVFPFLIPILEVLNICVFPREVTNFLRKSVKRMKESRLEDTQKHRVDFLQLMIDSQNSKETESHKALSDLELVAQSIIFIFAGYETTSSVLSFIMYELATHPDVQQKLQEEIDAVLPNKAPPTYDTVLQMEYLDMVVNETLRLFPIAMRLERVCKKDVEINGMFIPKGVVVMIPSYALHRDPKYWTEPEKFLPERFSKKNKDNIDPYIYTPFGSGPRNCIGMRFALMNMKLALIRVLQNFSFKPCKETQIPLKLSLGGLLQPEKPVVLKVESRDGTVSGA
(In general: In qHTS, concentration-response curves come from the screen itself.)

Experiment [2] deals with Cytochrome P450 2D6 (Homo sapiens) (UniProt P10635). In words: qHTS for inhibitors of CYP2D6 against the NCATS DSHEA and TCM libraries (AID 1919972). Further: potency means the concentration at half of the fitted maximal effect. The following applies: CYP2D6 enzymatic inhibition, luminescence qHTS; series mostly up to 34.1 µM. Summed up:
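CYP2D6 enzyme with pro-luciferin substrate in manufacturer buffer (typically 100 mM KPO4), preincubated 15 min RT with substances (most at 19.5 nM upward); NADPH regeneration system (1x) started 30–45 min RT reaction; P450-Glo luminescence read after 30 min; quinidine as intraplate control.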

For experiment [3], the target named is Cytochrome P450 2C9 (Homo sapiens) (UniProt P11712). In words: qHTS for inhibitors of CYP2C9 against the NCATS DSHEA and TCM libraries (AID 1919973). Further: potency means the concentration at half of the fitted maximal effect. The conditions noted are these: recombinant CYP2C9 enzyme activity, luminescence; series mostly up to 34.1 µM. Summed up: as §1
Sequence of Cytochrome P450 2C9 (Homo sapiens) (P11712 whole entry, looked up): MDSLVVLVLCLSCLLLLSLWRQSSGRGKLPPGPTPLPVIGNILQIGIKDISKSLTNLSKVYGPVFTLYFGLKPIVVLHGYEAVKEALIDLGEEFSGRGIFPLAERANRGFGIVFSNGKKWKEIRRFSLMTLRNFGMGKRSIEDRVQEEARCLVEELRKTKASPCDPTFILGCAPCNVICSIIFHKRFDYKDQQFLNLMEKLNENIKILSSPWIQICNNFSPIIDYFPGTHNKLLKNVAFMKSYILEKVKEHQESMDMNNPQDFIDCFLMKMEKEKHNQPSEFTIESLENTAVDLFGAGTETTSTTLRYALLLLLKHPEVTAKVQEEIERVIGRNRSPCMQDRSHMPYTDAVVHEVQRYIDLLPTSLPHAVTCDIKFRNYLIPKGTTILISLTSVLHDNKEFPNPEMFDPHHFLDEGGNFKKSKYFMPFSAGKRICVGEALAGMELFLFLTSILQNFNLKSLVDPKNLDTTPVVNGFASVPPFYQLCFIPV
Experiment [4] addresses Cytochrome P450 2C19 (Homo sapiens) (UniProt P33261). The experiment in a line: qHTS for inhibitors of CYP2C19 against the NCATS DSHEA and TCM libraries (AID 1919974).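 Further: luminescence from luciferin released by CYP2C19 oxidation of a pro-luciferin substrate; potency means the concentration at half of the fitted maximal effect.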 The conditions noted are these: CYP2C19 enzyme inhibition, luminescence qHTS. A digest of the protocol:
as §1

Experiment [5] can be described thus: KB-3-1 P-gp reporter qHTS against the NCATS DSHEA and TCM libraries (AID 1919975). Further: 0% is about no effect. The conditions noted are these: KB-3-1 parental cells, CellTiter-Glo luminescence viability, 72 h; series mostly up to 26.1 µM. Summed up: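 Cell viability qHTS: 500 KB-3-1 cells/well, substances in titration, ~72 h, 37C; luminescent CellTiter-Glo read.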
The target of experiment [6] is Cytochrome P450 1A2 (Homo sapiens) (UniProt P05177). In words: qHTS for inhibitors of CYPIA2 against the NCATS DSHEA and TCM libraries (AID 1919976). Further: potency means the concentration at half of the fitted maximal effect. The following applies: recombinant CYP1A2 enzyme activity, luminescence. A digest of the protocol:
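Enzyme and pro-luciferin substrate, or substrate alone as no-enzyme background, are pre-incubated with test samples for 15 min at room temperature. NADPH regeneration system (1x final) initiates a 30-45 min dark reaction; luciferase detection reagent follows before luminescence reading.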

A short description of experiment [7]: qHTS Counterscreen for compound interference against the NCATS DSHEA and TCM libraries (AID 1919978).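 Further: compounds preincubated with 1 µM D-luciferin or buffer before detection reagent; % of control where 0% means no effect.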 The conditions noted are these: firefly luciferase detection reagent interference, luminescence. A digest of the protocol: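 Interference check: test samples were incubated with D-luciferin (final 1 uM) or buffer only for 15 min, room temperature, in a qHTS titration up to 39.8 uM, then developed with detection reagent and read by luminescence.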

Experiment [8] is described as follows: Dual reporter qHTS for agonist of Pregnane X Receptor (hPXR) against the NCATS DSHEA and TCM libraries: Fluorescence readout (AID 1920058). Further: 0% is about no effect. The conditions noted are these: PXR dual reporter cells; series mostly up to 40 µM. Summed up: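 Cells were plated at 2000 per well and allowed to attach for 5 h. Test substances were pinned in and incubated roughly 24 h. CellTiter-Fluor was then added and fluorescence measured after 1 h.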

Experiment [9] deals with Nuclear receptor subfamily 1 group I member 2 (Homo sapiens) (UniProt O75469). The experiment in a line: Dual reporter qHTS for agonist of Pregnane X Receptor (hPXR) against the NCATS DSHEA and TCM libraries: Luminescence readout (AID 1920059). Further: 0% is about no effect. The conditions noted are these: hPXR dual reporter cells, luciferase luminescence agonist; series mostly up to 40 µM. A digest of the protocol: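 Luminescent PXR reporter read (ONE-Glo) after a CellTiter-Fluor viability read, following 24 h, 37C treatment of HepG2 cells stably carrying hPXR-Luc.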
Sequence of Nuclear receptor subfamily 1 group I member 2 (Homo sapiens) (O75469 whole entry, looked up): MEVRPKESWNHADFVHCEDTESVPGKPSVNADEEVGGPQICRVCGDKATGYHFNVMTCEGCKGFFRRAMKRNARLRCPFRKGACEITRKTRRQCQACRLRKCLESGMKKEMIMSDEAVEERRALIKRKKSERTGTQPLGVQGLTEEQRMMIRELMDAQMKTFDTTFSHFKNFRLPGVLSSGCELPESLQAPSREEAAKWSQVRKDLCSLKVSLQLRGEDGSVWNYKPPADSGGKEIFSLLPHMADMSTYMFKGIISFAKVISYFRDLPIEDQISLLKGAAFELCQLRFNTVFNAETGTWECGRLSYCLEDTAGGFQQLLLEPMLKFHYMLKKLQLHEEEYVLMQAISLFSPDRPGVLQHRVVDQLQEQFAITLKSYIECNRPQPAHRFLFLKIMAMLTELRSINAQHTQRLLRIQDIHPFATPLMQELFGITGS

Experiment [10] can be described thus: Dual reporter qHTS for antagonist of Pregnane X Receptor (hPXR) against the NCATS DSHEA and TCM libraries: Fluorescence Readout (AID 1920061). Further: 0% is about no effect. The conditions noted are these: PXR dual reporter cells, antagonist mode; series mostly up to 40 µM. A digest of the protocol: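 HepG2 hPXR-Luc, 2000 cells/well, charcoal-stripped FBS medium; 5 h attach; RIF 2 uM final; 24 h 37C/5% CO2; CellTiter-Fluor 1 h, fluor 405/540; ONE-Glo 30 min RT, lum.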

The target of experiment [11] is Lysosomal acid glucosylceramidase (Homo sapiens) (UniProt P04062). In words: Glucocerebrosidase-p2 (AID 348; in the data active means potency below about 10 µM; further: potency means the concentration at half of the fitted maximal effect). The following applies: purified GBA, blue fluorogenic substrate, 40 min. Summed up: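 Normal human glucocerebrosidase (0.2 nM) with blue fluorogenic substrate (80 uM final) in citrate/phosphate pH 5.9 with 10mM sodium taurocholate, 0.01% tween-20; 40 min RT, NaOH/glycine stop; fluorescence Ex 365/Em 440; AC50 from a titration from 0.6 nM upwards.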
Sequence of Lysosomal acid glucosylceramidase (Homo sapiens) (P04062 whole entry, looked up): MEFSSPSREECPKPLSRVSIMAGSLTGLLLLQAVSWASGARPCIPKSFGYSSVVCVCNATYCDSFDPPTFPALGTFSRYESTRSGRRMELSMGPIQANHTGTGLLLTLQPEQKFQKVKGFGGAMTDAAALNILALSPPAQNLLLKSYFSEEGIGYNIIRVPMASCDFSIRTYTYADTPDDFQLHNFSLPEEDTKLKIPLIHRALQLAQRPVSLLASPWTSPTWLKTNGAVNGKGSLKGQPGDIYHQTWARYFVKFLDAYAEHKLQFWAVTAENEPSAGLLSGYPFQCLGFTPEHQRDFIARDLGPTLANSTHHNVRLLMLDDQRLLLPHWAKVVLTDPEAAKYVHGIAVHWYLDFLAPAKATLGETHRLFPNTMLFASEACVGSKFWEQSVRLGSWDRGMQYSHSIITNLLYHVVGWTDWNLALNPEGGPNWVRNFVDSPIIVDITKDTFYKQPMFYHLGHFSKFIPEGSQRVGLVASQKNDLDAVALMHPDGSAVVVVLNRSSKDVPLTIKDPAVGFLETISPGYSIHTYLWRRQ

Experiment [12] can be described thus: AP1 Signaling Pathway (AID 357; active means well fitted curve in either direction with a large enough effect, not every such curve was filed as active; further: on the % scale 0 is the no-effect control and ±100 the full control effect). The conditions noted are these: ME-180 AP-1-bla reporter, EGF-induced, beta-lactamase ratio, 5 h; at 7.69 µM (top of the series) unless noted. Summed up:
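ME-180 cells with beta-lactamase reporter under AP-1 response element, stimulated with EC50 EGF; compounds tested in titration series, 5 h at 37 °C. CCF4 substrate added 2.5 h at room temperature; 460/530 nm emission ratio gave %activity and AC50.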

The target of experiment [13] is Cytochrome P450 1A2 (Homo sapiens) (UniProt P05177). The experiment in a line: p450-cyp1a2 (AID 410; calls by dose curve;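 further: -100% = full effect of reference inhibitor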). The following applies: recombinant CYP1A2, luciferin-ME demethylation, luminescence; series mostly up to 57 µM. A digest of the protocol: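 O-Demethylation of luciferin 6' methyl ether by human CYP1A2 is monitored as luciferase luminescence. Substrate sits at Km (100uM); enzyme is 20nM. Values are scaled to 57 uM furafylline as maximal inhibition.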
Sequence of Cytochrome P450 1A2 (Homo sapiens) (P05177 whole entry, looked up): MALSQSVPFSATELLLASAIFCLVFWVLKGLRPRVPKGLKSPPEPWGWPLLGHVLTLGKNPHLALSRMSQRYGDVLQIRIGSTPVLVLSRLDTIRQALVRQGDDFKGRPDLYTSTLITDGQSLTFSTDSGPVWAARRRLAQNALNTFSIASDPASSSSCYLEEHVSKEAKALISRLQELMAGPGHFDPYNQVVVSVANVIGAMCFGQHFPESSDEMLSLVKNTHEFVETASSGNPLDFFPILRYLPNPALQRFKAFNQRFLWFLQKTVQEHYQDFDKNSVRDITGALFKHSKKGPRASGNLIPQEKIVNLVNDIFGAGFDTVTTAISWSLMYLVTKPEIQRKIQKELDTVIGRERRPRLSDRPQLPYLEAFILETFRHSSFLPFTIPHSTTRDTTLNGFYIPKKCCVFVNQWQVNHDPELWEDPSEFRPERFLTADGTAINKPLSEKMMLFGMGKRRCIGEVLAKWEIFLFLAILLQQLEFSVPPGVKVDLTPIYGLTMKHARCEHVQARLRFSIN

Experiment [14] can be described thus: Stat Signaling Pathway (AID 446; active means well fitted curve in either direction with a large enough effect, not every such curve was filed as active;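 further: ME-180 cervical cancer cells given 40 pM IL-6 alongside compound; SIE-controlled beta-lactamase reporter measured as 460/530 nm FRET emission ratio; on the % scale 0 is the no-effect control and ±100 the full control effect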). The following applies: ME-180 (cervical carcinoma) SIE beta-lactamase reporter, IL-6 stimulated, 5 h; at 7.69 µM (top of the series) unless noted. A digest of the protocol: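 Emission at 460 and 530 nm (excitation 405 nm) reports SIE-controlled beta-lactamase in ME-180 cells. Cells received compound with 40 pM IL-6 for 5 hrs at 37 C; data scaled between 300 pM IL-6 and 125 nM JAK-inhibitor controls.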

The target in experiment [15] is Glucocorticoid receptor (Homo sapiens) (UniProt P04150). In words: GR-GFP Redistribution (AID 450;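 active means compounds whose dose series gives a full or clear partial fitted curve of increased nuclear translocation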; further: potency means the concentration at half of the fitted maximal effect). The following applies: U2OS GR-GFP nuclear translocation, laser cytometry, 2 h.
Sequence of Glucocorticoid receptor (Homo sapiens) (P04150 whole entry, looked up, the tested form may be a part): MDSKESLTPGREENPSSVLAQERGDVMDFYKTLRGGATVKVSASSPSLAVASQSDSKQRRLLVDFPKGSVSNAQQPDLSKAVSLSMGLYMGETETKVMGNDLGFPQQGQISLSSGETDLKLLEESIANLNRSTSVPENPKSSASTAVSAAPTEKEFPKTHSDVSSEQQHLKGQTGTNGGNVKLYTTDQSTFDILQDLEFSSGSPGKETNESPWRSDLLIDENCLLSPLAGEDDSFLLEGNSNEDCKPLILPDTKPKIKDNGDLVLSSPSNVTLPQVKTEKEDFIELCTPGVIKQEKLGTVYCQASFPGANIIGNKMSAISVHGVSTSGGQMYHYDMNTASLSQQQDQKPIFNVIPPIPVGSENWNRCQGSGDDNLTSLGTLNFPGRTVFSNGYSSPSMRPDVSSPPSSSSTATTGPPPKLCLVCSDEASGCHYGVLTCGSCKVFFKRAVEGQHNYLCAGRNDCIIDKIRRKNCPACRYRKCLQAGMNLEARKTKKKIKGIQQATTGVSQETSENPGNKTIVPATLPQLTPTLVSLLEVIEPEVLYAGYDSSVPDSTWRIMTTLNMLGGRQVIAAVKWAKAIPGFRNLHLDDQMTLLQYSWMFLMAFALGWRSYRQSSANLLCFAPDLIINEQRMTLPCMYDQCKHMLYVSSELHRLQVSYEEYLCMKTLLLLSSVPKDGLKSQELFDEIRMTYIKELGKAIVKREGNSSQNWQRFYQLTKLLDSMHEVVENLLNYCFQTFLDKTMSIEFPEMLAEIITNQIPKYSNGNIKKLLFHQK
For experiment [16] the target is unchanged. The experiment in a line: GR-EFC Redistribution (AID 451; calls by dose curve; further: potency means the concentration at half of the fitted maximal effect). The conditions noted are these: CHO-K1 GR-EFC translocation, beta-gal luminescence, 2 h. A digest of the protocol: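 Translocation of GR-ED fusion to nuclear EA restores b-gal, read by luminescence after 1 h room-temperature detection. Engineered CHO-K1 biosensor cells, 1,000/well, exposed 2 h at 37 C to titrations up to 46 uM final.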

The target of experiment [17] is Mitogen-activated protein kinase 10 (Mus musculus) (UniProt Q61831). The experiment in a line: JNK3 AlphaScreen Assay (AID 530; active means well fitted curve in either direction with a large enough effect, not every such curve was filed as active;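 further: kinase came from lysate of stimulated human HepG2 cells; signal reports phosphorylation of biotinylated GST-cJun 1-79 at Ser73 with 10 µM ATP; on the % scale 0 is the no-effect control and ±100 the full control effect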). The conditions noted are these: JNK3 lysate, c-Jun phosphorylation; series mostly up to 57.1 µM. Summed up:
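qHTS titrations with 15 min compound pre-incubation before adding ATP (10 uM final). Read-out: AlphaScreen of Ser73-phosphorylated biotin-GST-cJun using HepG2 lysate JNK3 activated by IL-1β and TNFα.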
(In general: Alpha assays give light when donor and acceptor beads are brought close together.)

The target in experiment [18] is 3',5'-cyclic-AMP phosphodiesterase 4B (Homo sapiens) (UniProt Q07343). In words: qHTS Assay for Inhibitors of PDE-IV (AID 607; active means well fitted activation curve with a large enough effect in the main read-out, with a control signal flat, not every such curve was filed as active; further: % of control where 0% means no effect). The following applies: HEK293 ACTOne CNG channel cells, membrane potential fluorescence; series mostly up to 22.9 µM. Summed up: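 The readout is membrane depolarisation from a cAMP-sensing CNG channel, detected with a potential dye at ex 535/em 590. Cells were HEK293-derived (endogenous PDE-IV) at 1000 cells/well, titrated up to 22.9 uM final.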
Sequence of 3',5'-cyclic-AMP phosphodiesterase 4B (Homo sapiens) (Q07343 whole entry, looked up): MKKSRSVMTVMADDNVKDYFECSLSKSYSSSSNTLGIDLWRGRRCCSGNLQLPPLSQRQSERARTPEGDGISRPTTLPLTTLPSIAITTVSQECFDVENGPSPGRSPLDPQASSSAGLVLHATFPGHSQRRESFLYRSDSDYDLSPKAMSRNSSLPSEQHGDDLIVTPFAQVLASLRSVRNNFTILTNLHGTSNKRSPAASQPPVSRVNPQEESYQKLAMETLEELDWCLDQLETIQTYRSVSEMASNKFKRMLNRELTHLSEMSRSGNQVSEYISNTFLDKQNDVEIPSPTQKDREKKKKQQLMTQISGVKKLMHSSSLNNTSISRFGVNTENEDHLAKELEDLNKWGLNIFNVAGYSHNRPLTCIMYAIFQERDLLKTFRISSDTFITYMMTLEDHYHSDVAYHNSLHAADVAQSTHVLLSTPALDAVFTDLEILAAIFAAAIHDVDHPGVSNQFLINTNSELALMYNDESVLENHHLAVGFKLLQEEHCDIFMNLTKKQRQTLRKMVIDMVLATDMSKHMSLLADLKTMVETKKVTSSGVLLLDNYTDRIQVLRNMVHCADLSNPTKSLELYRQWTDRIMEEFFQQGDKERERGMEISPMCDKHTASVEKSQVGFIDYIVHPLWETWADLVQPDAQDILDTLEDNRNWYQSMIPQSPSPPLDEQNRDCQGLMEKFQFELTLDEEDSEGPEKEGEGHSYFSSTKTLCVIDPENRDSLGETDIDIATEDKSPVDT

Experiment [19] has as its target Cytochrome P450 2C9 (Homo sapiens) (UniProt P11712). In words: qHTS Assay for Inhibitors and Substrates of Cytochrome P450 2C9 (AID 883). Further: potency means the concentration at half of the fitted maximal effect; nearly all actives have a fitted effect of over 60% in size. The conditions noted are these: recombinant CYP2C9, luciferin-H luminescence, 60 min; series mostly up to 57.1 µM. A digest of the protocol:
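Inhibition of CYP2C9 is scored as loss of luminescence, with 57uM sulphaphenazole defining 100% inhibition. Substrate Luciferin-H is used at 100uM, equal to its KM; enzyme at 10nM in 25mM KPO4, 60 min at 37C with NADPH regeneration.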

Experiment [20] in a line: Cell Viability qHTS for small molecule stabilizers of the endoplasmic reticulum resident proteome (AID 1508629).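 Further: potency means the concentration at half of the fitted maximal effect; compound exposure about 46 h in total before the viability read.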 The following applies: cell viability counter-screen, 100 nM thapsigargin for final 4 h.

Sequence of Cytochrome P450 2D6 (Homo sapiens) (P10635 whole entry, looked up): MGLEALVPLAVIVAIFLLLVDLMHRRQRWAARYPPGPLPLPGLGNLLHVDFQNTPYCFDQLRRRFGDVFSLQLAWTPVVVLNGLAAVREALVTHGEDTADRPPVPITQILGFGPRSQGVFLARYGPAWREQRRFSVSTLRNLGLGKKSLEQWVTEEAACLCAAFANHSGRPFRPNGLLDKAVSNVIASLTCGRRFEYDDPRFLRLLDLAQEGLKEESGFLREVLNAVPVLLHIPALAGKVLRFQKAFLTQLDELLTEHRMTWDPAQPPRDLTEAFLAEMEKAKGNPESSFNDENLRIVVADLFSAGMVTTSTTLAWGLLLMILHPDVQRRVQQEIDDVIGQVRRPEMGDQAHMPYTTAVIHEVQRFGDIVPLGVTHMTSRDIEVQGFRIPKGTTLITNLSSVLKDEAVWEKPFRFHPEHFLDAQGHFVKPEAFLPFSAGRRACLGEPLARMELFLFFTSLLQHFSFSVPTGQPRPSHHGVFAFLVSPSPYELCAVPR
Sequence of Cytochrome P450 2C19 (Homo sapiens) (P33261 whole entry, looked up): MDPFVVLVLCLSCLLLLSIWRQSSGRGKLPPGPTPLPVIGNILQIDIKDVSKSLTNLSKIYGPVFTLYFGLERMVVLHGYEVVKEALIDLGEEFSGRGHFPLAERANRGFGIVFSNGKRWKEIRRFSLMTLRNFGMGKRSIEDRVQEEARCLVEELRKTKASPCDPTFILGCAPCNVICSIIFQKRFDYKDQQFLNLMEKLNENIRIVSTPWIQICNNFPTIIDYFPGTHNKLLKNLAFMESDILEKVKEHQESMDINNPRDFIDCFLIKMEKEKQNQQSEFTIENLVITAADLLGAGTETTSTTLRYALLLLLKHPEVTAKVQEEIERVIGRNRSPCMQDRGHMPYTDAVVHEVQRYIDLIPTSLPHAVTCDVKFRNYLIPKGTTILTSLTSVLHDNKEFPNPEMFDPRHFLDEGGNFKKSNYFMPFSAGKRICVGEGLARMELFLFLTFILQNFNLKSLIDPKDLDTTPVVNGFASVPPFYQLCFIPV

For the molecule `O=C(OC[C@H]1O[C@@H](OC(=O)c2cc(O)c(O)c(O)c2)[C@H](OC(=O)c2cc(O)c(O)c(O)c2)[C@@H](OC(=O)c2cc(O)c(O)c(O)c2)[C@@H]1OC(=O)c1cc(O)c(O)c(O)c1)c1cc(O)c(O)c(O)c1`, the Potency is 7.08 µM (active) in experiment [1]; 14.1 µM (active) in experiment [2]; 6.31 µM (active) in experiment [3]; 3.98 µM (active) in [4]; 3.55 µM (active) in [6]. Also, the outcome in experiment [5], in experiment [8], in experiment [9] and in [10] was inactive. In addition, the max response in experiment [7] is 0.413%.
In the case of `CC(C)=CCc1c2c(c3occ(-c4ccc(O)c(O)c4)c(=O)c3c1O)C=CC(C)(C)O2`, the Potency in experiment [11] is > 11.4 µM; in experiment [15], > 46 µM; in [16], > 9.22 µM; in experiment [19], 3.16 µM (active); in [20] it was 7.94 µM (active). Besides, the activity change, negative = inhibition in experiment [12] was -0.16%; in [13] it was -3% [at 2.29 µM]; in experiment [17], -1.7% [at 11.4 µM]. Besides, the activity, negative = inhibition in experiment [14] was -4.46%. In experiment [18], the Potency entry was “inactive”.

The record behind these values is PubChem BioAssay (NCATS).
